Results on eight molecules are retold here after PubChem BioAssay (NCI).

Each structure is given as a SMILES string. The panel holds about 83,000 compounds, 20% with a hit somewhere; the sample as a whole holds those more often.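 Plates (96-well) were seeded with cells, treated with compound at one concentration, and incubated for 48 hours before percent growth was determined.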 A number with no mark means an inactive call. Active and inactive are the calls of the source. Rule for the calls: active = growth percent below 10; inactive = the rest.

Common to all, as to test: NCI-60 one-dose screen, 48 h (100 = growth as untreated, 0 = no growth, -100 = all killed)
For one assay, the system named is NCI-H23 lung. Particulars: 10 µM unless noted.
A further assay relates to NCI-H226 lung. The conditions noted are these: 10 µM unless noted.
The subject of the next assay is NCI-H322M lung. The conditions noted are these: 10 µM unless noted.
The next assay deals with HOP-62 NSCLC. Particulars: 10 µM unless noted.
A further assay has as its system NCI-H460 lung. Particulars: 10 µM unless noted.
For the next assay, the system named is HOP-92 NSCLC. Particulars: 10 µM unless noted.
Another assay relates to NCI-H522 lung. The conditions noted are these: 10 µM unless noted.
In another assay the test system is A549/ATCC NSCLC. Particulars: 10 µM unless noted.
Another assay has as its system 786-0 renal. The conditions noted are these: 10 µM unless noted.
The test system of the next assay is COLO 205 colon. Particulars: 10 µM unless noted.
The subject of a further assay is DU-145 prostate. Particulars: 10 µM unless noted.
The next assay deals with K-562 leukemia. Particulars: 10 µM unless noted.
The test system of the next assay is MALME-3M melanoma. The conditions noted are these: 10 µM unless noted.
A further assay relates to MDA-MB-231 breast. The conditions noted are these: 10 µM unless noted.
Another assay relates to RXF 393 renal. Particulars: 10 µM unless noted.
The subject of a further assay is SF-268 CNS. The conditions noted are these: 10 µM unless noted.
The next assay relates to SF-295 CNS. Particulars: 10 µM unless noted.
The next assay relates to SF-539 CNS. The conditions noted are these: 10 µM unless noted.
The subject of the next assay is UACC-257 melanoma. Particulars: 10 µM.
The next assay deals with M14 melanoma. The conditions noted are these: 10 µM unless noted.

Turning to `COc1ccc(-c2ccnc3c(C#N)c(Nc4ccccc4)nn23)cc1OC`, the growth in the assay with NCI-H23 lung is 93%; with NCI-H226 lung it was 62.6%; with NCI-H322M lung, 91.2%; in the assay on HOP-62 NSCLC, 86.5%; with NCI-H460 lung it was 92.8%; with HOP-92 NSCLC it was -0.0748% (active). The growth is 81.4% with NCI-H522 lung; 85.4% with A549/ATCC NSCLC; 85.7% with 786-0 renal; 97.1% in the assay on COLO 205 colon; 93.9% in the assay on DU-145 prostate; 93.6% in the assay on K-562 leukemia. In addition, the growth was 110% in the assay with MALME-3M melanoma; 64.2% in the assay with MDA-MB-231 breast; 15.8% in the assay on RXF 393 renal; 86.4% in the assay with SF-268 CNS; 93.2% in the assay with SF-295 CNS; 78.8% in the assay with SF-539 CNS. For the same molecule, the growth in the assay on UACC-257 melanoma was 104%; in the assay on M14 melanoma, 117%.
For the molecule `COc1ccc2c(c1)oc1c3[nH]c4ccccc4c3c3c(c21)C(=O)N(O)C3=O`, the growth with NCI-H23 lung was 31.6%; with NCI-H226 lung it was 79.9%; in the assay with NCI-H322M lung, 65.5%; in the assay with HOP-62 NSCLC it was 13.2%; with NCI-H460 lung, 5.34% (active); with HOP-92 NSCLC, 98.7%. Further, the growth with NCI-H522 lung was 43%; in the assay with A549/ATCC NSCLC it was 74.3%; in the assay on 786-0 renal, 31.1%; with COLO 205 colon, 69.5%; in the assay with DU-145 prostate it was 38.2%; in the assay with K-562 leukemia, 31.2%. Also, the growth with MALME-3M melanoma was 64.4%; with MDA-MB-231 breast, 82.9%; with RXF 393 renal it was 31.9%; in the assay with SF-268 CNS, 33.5%; in the assay with SF-295 CNS it was 29.7%; in the assay on SF-539 CNS, 28.9%. The growth in the assay with UACC-257 melanoma was 78.8%; with M14 melanoma, 29.9%.
Consider `O=C(CCCCCCN1CC(=O)N2[C@@H](c3cc(F)cc(F)c3)c3[nH]c4ccccc4c3C[C@H]2C1=O)NO`, for which the growth was 77.4% in the assay with NCI-H23 lung; 98.1% in the assay on NCI-H226 lung; 75.1% in the assay on NCI-H322M lung; 63.4% in the assay on HOP-62 NSCLC; 64.4% in the assay with NCI-H460 lung; 49.2% with HOP-92 NSCLC. The growth is 41.2% with NCI-H522 lung; 90.5% in the assay with A549/ATCC NSCLC; 90.9% in the assay with 786-0 renal; 53.1% in the assay on COLO 205 colon; 65.7% with DU-145 prostate; 32.2% with K-562 leukemia. In addition, the growth in the assay on MALME-3M melanoma is 30.7%; in the assay on MDA-MB-231 breast, 62%; in the assay on RXF 393 renal, 33.6%; in the assay on SF-268 CNS, 79.8%; with SF-295 CNS, 60%; in the assay with SF-539 CNS, 60.5%. The growth with UACC-257 melanoma is 44.1%; with M14 melanoma, 51.9%.
On to `CCOC(=O)C1=C(C)Nc2nc3ccccc3n2C1c1ccccc1` (stereo not given), for which the growth in the assay with NCI-H23 lung was 97%; with NCI-H226 lung, 104%; with NCI-H322M lung, 104%; in the assay with HOP-62 NSCLC, 100%; in the assay on NCI-H460 lung, 74.7%; in the assay with HOP-92 NSCLC, 95.7%. For the same molecule, the growth is 93.3% in the assay with NCI-H522 lung; 92.7% in the assay on A549/ATCC NSCLC; 95.4% with 786-0 renal; 104% in the assay on COLO 205 colon; 105% with DU-145 prostate; 76.1% in the assay with K-562 leukemia. Besides, the growth with MALME-3M melanoma is 94.3%; with MDA-MB-231 breast it was 95.8%; in the assay with RXF 393 renal, 107%; in the assay on SF-268 CNS, 102%; in the assay on SF-295 CNS, 102%; in the assay on SF-539 CNS, 96.9%. The values for the growth with UACC-257 melanoma and in the assay on M14 melanoma were 97.4% and 102%, respectively.
On to `NNC(=O)c1sc2nc(-c3cnccn3)cc(-c3cccs3)c2c1N`, for which the growth with NCI-H23 lung was 98.6%; with NCI-H226 lung it was 89.7%; with NCI-H322M lung, 74.4%; with HOP-62 NSCLC it was 91.6%; with NCI-H460 lung it was 103%; with HOP-92 NSCLC, 101%. The growth in the assay on NCI-H522 lung was 101%; with A549/ATCC NSCLC, 102%; in the assay with 786-0 renal, 108%; with COLO 205 colon it was 102%; with DU-145 prostate, 104%; with K-562 leukemia, 95.5%. Further, the growth in the assay on MALME-3M melanoma was 95.6%; with MDA-MB-231 breast, 79%; in the assay on RXF 393 renal, 102%; in the assay with SF-268 CNS, 93.5%; in the assay with SF-295 CNS it was 104%; in the assay with SF-539 CNS, 94.9%. In addition, the growth in the assay with UACC-257 melanoma was 115%; in the assay on M14 melanoma it was 105%.
Consider `CN1CCN(c2ccc3c(c2)nc(NNC(=O)c2ccncn2)c2cccn23)CC1`, for which the growth in the assay on NCI-H23 lung was 36.2%; with NCI-H226 lung, 44.5%; in the assay with NCI-H322M lung, 30.2%; with HOP-62 NSCLC, 35.7%; in the assay with NCI-H460 lung, 27.4%; in the assay with HOP-92 NSCLC, 53.1%. The growth was 18.2% in the assay on NCI-H522 lung; 23.3% in the assay with A549/ATCC NSCLC; 9.5% (active) in the assay with 786-0 renal; 17.9% in the assay with COLO 205 colon; 27.5% in the assay on DU-145 prostate; 25.6% in the assay on K-562 leukemia. Also, the growth in the assay on MALME-3M melanoma was 43.9%; in the assay with MDA-MB-231 breast it was 36.9%; in the assay with RXF 393 renal it was 66.5%; in the assay with SF-268 CNS, 26.6%; with SF-295 CNS it was 0.713% (active); in the assay on SF-539 CNS, 24.2%. The growth is 42.8% with UACC-257 melanoma and 9.89% (active) in the assay with M14 melanoma.
Take `CNC(=O)c1cc(Oc2ccc3nc(NC(=O)c4ccc(CN5CCCN(C)CC5)c(C(F)(F)F)c4)sc3c2)ccn1`: the growth in the assay with NCI-H23 lung was 23%; in the assay with NCI-H226 lung it was 82.9%; in the assay on NCI-H322M lung, 32.2%; in the assay with HOP-62 NSCLC, 11.5%; in the assay with NCI-H460 lung, 5.57% (active); in the assay with HOP-92 NSCLC, 37.7%. Moreover, the growth in the assay with NCI-H522 lung is -56.6% (active); with A549/ATCC NSCLC, 39.9%; in the assay on 786-0 renal, -76.3% (active); in the assay on COLO 205 colon, -64.4% (active); with DU-145 prostate it was 40.2%; with K-562 leukemia, -39.9% (active). For the same molecule, the growth was -69.7% (active) in the assay on MALME-3M melanoma; -21.9% (active) in the assay on MDA-MB-231 breast; -46.4% (active) in the assay with RXF 393 renal; 58% in the assay on SF-268 CNS; -34.8% (active) in the assay on SF-295 CNS; -82.5% (active) in the assay on SF-539 CNS. The growth with UACC-257 melanoma is -88.4% (active); in the assay on M14 melanoma it was -88% (active).
On to `CSc1ccc(/C(=N/N=C(N)N)c2ccccc2)cc1`, for which the growth in the assay with NCI-H23 lung was 29.2%; in the assay on NCI-H226 lung, 50.6%; with NCI-H322M lung, 50.9%; in the assay with HOP-62 NSCLC it was 49.3%; with NCI-H460 lung, 6.46% (active); in the assay with HOP-92 NSCLC, 34.4%. For the same molecule, the growth with NCI-H522 lung was 11.8%; in the assay on A549/ATCC NSCLC, 27.4%; in the assay with 786-0 renal, 31%; in the assay on COLO 205 colon, 0.455% (active); in the assay with DU-145 prostate, 15.2%; in the assay on K-562 leukemia, 25.2%. Also, the growth with MALME-3M melanoma is 50.6%; in the assay on MDA-MB-231 breast, 29.5%; in the assay with RXF 393 renal, 15.4%; with SF-268 CNS, 53.6%; in the assay on SF-295 CNS, 5.99% (active); with SF-539 CNS, -8.23% (active). The growth in the assay on UACC-257 melanoma is 80.7%; with M14 melanoma it was 9.73% (active).
